# From PubChem BioAssay (NCI)
# Compounds without any hit were thinned out: in the full panel of roughly 83,000, 20% have a hit.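 Note: values are percent growth. 100 is the growth of untreated cells, values between 100 and 0 indicate rising inhibition; between -100 and 0 indicates cell death.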 Unmarked numbers belong to inactive results. Activity calls are given as the source filed them. Rule for the calls: active = growth percent below 10; inactive = the rest.
# Experiments:
# Assay in all cases: NCI-60 one-dose screen, 48 h (100 = growth as untreated, 0 = no growth, -100 = all killed)
# Conditions in all cases: 10 µM unless noted
# HCT-15 colon = test system: HCT-15 colon
# SNB-75 CNS = test system: SNB-75 CNS
# SNB-19 CNS = test system: SNB-19 CNS
# U251 CNS = test system: U251 CNS
# PC-3 prostate = test system: PC-3 prostate
# SK-MEL-5 melanoma = test system: SK-MEL-5 melanoma
# UACC-62 melanoma = test system: UACC-62 melanoma
# LOX IMVI melanoma = test system: LOX IMVI melanoma
# SK-MEL-28 melanoma = test system: SK-MEL-28 melanoma
# SK-MEL-2 melanoma = test system: SK-MEL-2 melanoma
# EKVX NSCLC = test system: EKVX NSCLC
# SN12C renal = test system: SN12C renal
# UO-31 renal = test system: UO-31 renal
# TK-10 renal = test system: TK-10 renal
# CAKI-1 renal = test system: CAKI-1 renal
# A498 renal = test system: A498 renal
# CCRF-CEM leukemia = test system: CCRF-CEM leukemia
# MOLT-4 leukemia = test system: MOLT-4 leukemia
# ACHN renal = test system: ACHN renal
Compound,growth (HCT-15 colon),growth (SNB-75 CNS),growth (SNB-19 CNS),growth (U251 CNS),growth (PC-3 prostate),growth (SK-MEL-5 melanoma),growth (UACC-62 melanoma),growth (LOX IMVI melanoma),growth (SK-MEL-28 melanoma),growth (SK-MEL-2 melanoma),growth (EKVX NSCLC),growth (SN12C renal),growth (UO-31 renal),growth (TK-10 renal),growth (CAKI-1 renal),growth (A498 renal),growth (CCRF-CEM leukemia),growth (MOLT-4 leukemia),growth (ACHN renal)
C=CC(=O)Nc1cccc(Oc2nccc(Nc3nnc(-c4ccc(Br)cc4)s3)n2)c1,88.6%,87.5%,97%,97.5%,89.5%,94.7%,87.6%,91.9%,108%,110%,101%,99.2%,78.9%,152%,81.2%,101%,87.3%,100%,
COc1cc(/C=C/c2cn[nH]c2-c2ccc(C)cc2)cc(OC)c1OC,23%,29.5%,48.2%,22.6%,28.2%,12%,32.8%,40.6%,56.8%,2.13% (active),47.8%,51.2%,45.9%,66%,32.6%,33.8%,24.8%,22.8%,49.4%
CC(C)Cc1nc(Nc2ccccc2)[nH]c(=O)c1C#N,60.5%,62.4%,54.8%,55.8%,38%,48.7%,19.5%,48.7%,55.9%,40.5%,59.4%,52.8%,14%,82%,50.9%,19.4%,60.2%,61.6%,57.5%
CSc1ccc(N2C(=N)C(=S)N(c3ccc(C)cc3)C2=O)cc1,85.9%,89.9%,101%,91%,74%,101%,92.8%,87.4%,106%,118%,93.9%,94%,75.5%,109%,82.7%,104%,80.6%,89.8%,88.2%
CC1=Nc2cnc(Nc3ccc(N4CCCCC4)cc3)nc2Nc2ccccc21,62.6%,86.7%,94.9%,83.8%,19.6%,41.6%,55.2%,75.8%,84.7%,86%,,69.7%,49.7%,97.3%,79.3%,55.8%,31.5%,26.7%,68.1%
CN1C(=O)/C(=C/c2ccc(C(=O)Nc3ncc(Cc4cccc(C(F)(F)F)c4)s3)cc2)SC1=S,36.3%,64.1%,61.5%,67.8%,53.5%,7.19% (active),11.3%,35%,46.4%,56.7%,37.1%,73.4%,51.1%,47.5%,22%,35.6%,7.85% (active),46.8%,32.4%
c1csc(-c2cn3nc(-c4c[nH]c5ccccc45)sc3n2)c1,21.6%,-4.32% (active),28.7%,23.7%,26.5%,19.5%,32.5%,28.8%,48.5%,37.2%,36%,34.2%,30.7%,50.5%,29.8%,20.8%,10.7%,27.2%,42.2%
COc1nc(/C=C\Nc2ccc3c(c2)OCCOCCOCCOCCO3)nc(OC)n1,91.5%,72.3%,103%,103%,99.4%,97.5%,93.3%,92.1%,104%,108%,91.8%,93.2%,79.5%,81.9%,93.1%,75.7%,118%,107%,99.8%
Cc1sc2nc(NCCN)[nH]c(=O)c2c1C,92.8%,67.4%,87.5%,95.9%,93.3%,96%,95.4%,91.3%,98.4%,103%,,90%,91.4%,96.9%,100%,91.8%,117%,106%,91.2%
CC(O)CNC(Cc1ccccc1)c1ccc2c(c1)OCO2 (stereo not given),104%,90.2%,101%,97.3%,65.8%,100%,,92.5%,72.3%,65%,96.6%,105%,69.7%,82.9%,93.1%,89.9%,96.3%,95.4%,101%
Nc1cc(C(=O)O)cc(-n2c(O)c(C=C3N=c4ccccc4=N3)sc2=S)c1,103%,80.7%,103%,107%,92.4%,97.9%,,95.8%,104%,101%,99.4%,95.8%,69.5%,103%,86.8%,102%,106%,103%,99%
O=[N+]([O-])c1c(O)c(Cl)cc(Cl)c1Cl,99.8%,98.8%,101%,97.9%,88%,98.3%,100%,94.2%,109%,113%,107%,101%,93.6%,96.8%,102%,110%,106%,100%,
N=C(N)c1ccc(OCCSCCOc2ccc(C(=N)N)cc2)cc1,85.1%,71.2%,56.7%,48%,90.6%,41.4%,67.4%,90.5%,92.2%,82.5%,56.6%,37.4%,70.7%,60.8%,51.7%,51.7%,97.6%,93.4%,74.3%
O=C1Nc2ccc(Cl)cc2/C1=C/c1ccc[nH]1,34.2%,114%,106%,100%,111%,77.5%,102%,95.5%,129%,96.2%,32.8%,87.5%,47.7%,61.4%,45.7%,134%,96.2%,83.4%,59.6%
Cc1nc2ccccc2c(/C=C/c2ccc(F)cc2)c1C(=O)/C=C/c1ccccc1,-4.2% (active),12.1%,38.2%,-7.24% (active),29.8%,27.4%,26.1%,-82.5% (active),19.4%,14.2%,38.2%,22.2%,27.4%,23.2%,24.7%,55.5%,7.91% (active),4.66% (active),11.6%
COc1ccc(-c2cc(C(=O)N3N=C(c4ccc(N)cc4)CC3c3ccc(Cl)cc3)c3ccccc3n2)cc1 (stereo not given),21.4%,5.79% (active),48.3%,15.2%,26.1%,25.9%,38.3%,33%,63.4%,20.1%,41%,41%,45.3%,35.6%,28.3%,-1.93% (active),16.5%,20.5%,43.6%
Cc1nc2sc(C(=O)Nc3ccccn3)c(N)c2cc1C(C)O (stereo not given),36.4%,89.3%,64.7%,48.8%,72.7%,45%,42.7%,67.1%,67.4%,53.9%,86%,93.7%,,79.4%,85.5%,77.1%,,64.1%,89%
